# Measured values: the supplement of paper PMC6555819
# System: VDR:RXRa (NR concentration 270 nM, RXRa partner concentration 90 nM)
# Assay: PBM binding z-score (relative to random genomic background probes); higher = stronger binding; sequences stand for … in GC…GCGATTGACAGCGTAGAATGAAGG
# Method: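 Protein-binding microarray (Agilent 4x180K custom design, double-stranded 60-nt probes: 5' GC cap, 34-nt variable region, 24-nt constant primer region; full probe sequence given). Purified or IVT nuclear receptor:RXRα heterodimers (3:1 NR:RXRα, mostly 270:90 nM) or homodimers were incubated for 1 h in PBS with 2% milk and no ligand, then detected with Alexa488 antibodies. Fluorescence from o1-orientation probes (~5 replicates averaged) was converted to z-scores against 500 random hg19 background probes. Variable regions are seed direct-repeat (DR0–DR5) sites, all their single-nucleotide variants and half-site ablations.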
row,Sequence,PBM binding z-score
1,CGTCAAAGTTCAGGGTAACGTAACAGAAAGCAGC,2.8
2,TCTTGTAGATCAAGCAGGGTAAGAAAGCCTGAGT,0.33
3,GGATATAGGTAATACAAGGTGAAAGTCCGATTGT,0.64
4,GCATATAGGTAATACAAGGTGAATGTCCGATTGT,0.106
5,CGTCCAAGGTCAAGGTCTGTGAAAGAGACTCGAA,3.73
6,CCTAGTTGGTCAAGGTCATACACGCTATAGGTAC,4.33
7,AGCGAAAGGTCGACGAGGTGAGTATACACCGTTT,5.23
8,AGTCAAAGTTCACCTAGGTAACGTAAGATATGCT,4.74
9,TTACTAAGGTGAGCTGAGGTCGTTGATCCAACTC,4.42
10,CCTAGTTGGTCAAGGTCACACACGCTATAGGTAC,4.26
11,AGAATGAGGTTACCAAAGATCAGGCAAACGCTTG,1.36
12,CCTAGTTGGTCAGGAGGTCACCCACCGGATATGA,3.66
13,GGAACGAGGGCAAAGTTGGTAGCATCTGTCGACG,1.14
14,ACTAGCAGGGCAAGGGTCACTCAAGATTAGTCCG,2.95
15,CCGACTGGGGCAAGGTTACAATAACGCACAGCCA,0.055
16,TCATATAGGTAATACAGTTGAAAGTCGGCATCTA,1.63
17,CCTAGCAGGCCAATCTGGGTCTCTCAAGGCTTGA,-0.64
18,CCTGCTAGGTCATGGTCATCTAATCTACAGTATG,1.89
19,CCTGCTGGGTCATGGTCAGCTAATCTACAGTATG,1.28
20,CGAACTAGGTCATTGACAGGGCAGTGAATAGTAA,2.15

row,Sequence,PBM binding z-score
1,CCTAACGGGTCACTCCAGGTTATAGCATCGGAGT,3.7
2,GGCACGAGGGCAAGTTGATAGCAGAGTTTGATGG,0.599
3,TCCTGTAGATCAATAGAGGTTAAGAAAGTGCGCT,1.67
4,CCTACAGGGCCAAAAAGGTCATTGATGCCGATAA,5.62
5,AATACAGGGTCATCGTAGGCCTGAGTACGCACAG,4.97
6,TACCCTAGGTCAGATCGGGCCAGTATACGCTATA,1.17
7,CTACCAAGGTGAGCAAGGTCGTTGATTACTATTC,5.03
8,CCTTCTGGGCCAAAGGTCATTGATTCCAATGCTC,4.59
9,ATCTCTAGGTAGAAGTTCAGTGAATCCCGAGGAT,0.473
10,TCGAGTAGGTCAGTCGGGGCATTCAGCCAACATA,5.3
11,TCTAGTTGGTCAAAGGTCACCCACTCGAAATGCG,5.09
12,TCTTGTAGATCACCAGGTTAAGAAAGCTGGCCAA,0.86
13,AGAATGAGGGCACGCTGAGTTGATAGCAGAGTAG,2.35
14,ATCGCAAGGTCGAGGTGAGTATAGAGAAAGGGAA,1.43
15,ACTATTAGTTCACTTAGGGCAACCGATACGACGC,2.52
16,GCGACTGGGGCATCAGCAGGTTGCCATAACTTAA,-0.532
17,CCTTACGGGTCACTGAGAGGTTATAGCATTTGGA,4.55
18,GGAACGGGGGCAAAGTTGATAGCATCTGTCGACG,3.25
19,TTACCAAGGTGAGCTGAGGTCGTAGATCCAACTC,3.45
20,ACTATTAGTTGAGACGAGGGCAACGGATAGGTTG,0.66
